In PubChem BioAssay:
A number with no mark means an inactive call. Results filed as inconclusive are left out. Active and inactive are the calls of the source.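 How the source made its calls, unless noted: active means viability at or below 27.92% in each of two runs, the all-compound median minus 4 SD; inconclusive means no clear call, values can overlap the other calls; inactive means the rest.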

Assays:
[1] = OD615 S. cerevisiae growth inhibition, permissive medium, pilot counter-assay, permissive growth control for S. cerevisiae lifespan shortening project (AID 705;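 active means growth inhibition above 25% in both replicates, a cutoff set 3 SD above the mean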); conditions: OD615, 24 h, at 10 µM, active compounds read high
[2] = Restrictive medium S. cerevisiae growth inhibition, OD615, pilot screen of yeast lifespan reduction project, restrictive growth control (AID 706;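 active means growth inhibition above a set limit, 3 SD over mean compound inhibition, in both replicates, cut at about 43% in these data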;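 further: modified DeaD lifespan yeast strain shifted to restrictive glucose medium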); conditions: OD615, 48 h, at 10 µM, active compounds read high
[3] = viability gain of MRP-1-high H69AR cells under doxorubicin, pilot screen, MRP-1 activator project, CellTiter-Glo, duplicate (AID 807;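 active means viability increase at or above a cutoff of the median across tested compounds plus 3 SD, cut at about 8.5% in these data, passing the limit was not always enough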;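 further: compound pretreatment 18-22 h then 72 h combined with doxorubicin; 0% = doxorubicin alone and 100% = vehicle without doxorubicin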); conditions: H69AR viability with doxorubicin, CellTiter-Glo luminescence; at 10 µM; active compounds read high
[4] = growth suppression of beta-catenin knockout HCT116, pilot screen, human colon tumor cells (AID 823;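 active means cell viability at or below a set limit in both duplicate runs, the limit being the all-compound median minus 4 SD, cut at about 23% in these data, passing the limit was not always enough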;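 further: 0% = wells killed by 20 µM Hyamine and 100% = untreated DMSO cell wells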); conditions: CellTiter-Glo, 60 h, at 10 µM, active compounds read low
[5] = growth suppression of PTEN-deleted HCT116, pilot screen, cell-based, HCT116 clonal line, CellTiter-Glo (AID 824); conditions: 60 h, at 10 µM, active compounds read low;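 further: 0% = 20 µM Hyamine control and 100% = vehicle cell control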
[6] = inhibitors of the yeast RAM network, pilot screen, dse1pr::URA3 reporter, 5-FOA selection (AID 869;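 active means inhibition over a set limit, the all-compound mean plus 3 SD, in both replicate runs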;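 further: 0% = DMSO wells with no growth and 100% = 10 µM 1-NA-PP1 with full growth; RAM network block rescues cells from 5-FOA so hits raise OD615 growth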); conditions: S. cerevisiae dse1pr::URA3 5-FOA growth, OD615, 2 d; at 10 µM; active compounds read high; strain carries analog-sensitive mutant Cbk1 kinase

Compound | growth inhibition [1] | growth inhibition [2] | viability increase [3] | viability [4] | viability [5] | inhibition [6]
Cn1c(SCc2ccccc2Cl)nnc1-c1cnccn1 | -2.59% | -7.88% | -1.15% | 103% | 102% | 2.44%
O=S1(=O)C=C(SCCN2CCCCC2)c2ccccc21 | -4.08% | -20.4% | -7.06% | 61.6% | 66.9% | 1.29%
N#CCCn1cc(C(CC(=O)c2ccc(Br)cc2)C(=O)O)c2ccccc21 (stereo not given) | 3.64% | 4.21% | -3.05% | 91.7% | 96.4% | 1.56%
O=C(CCS(=O)(=O)c1cccc2nonc12)N1CC(=O)N(CCc2ccccc2)C(=O)C1 | -5.67% | -8.59% | -3.51% | 95.4% | 92.3% | -0.47%
COc1ccc(OC)c(NC(=O)C2COc3ccccc3O2)c1 (stereo not given) | -10.5% | -6.21% | -2.23% | 82.7% | 80.3% | 0.25%
Cc1ccccc1S(=O)(=O)Cc1ccc(C(=O)N2CC(C)CC(C)C2)o1 (stereo not given) | -18.1% | -32% | -0.61% | 103% | 90.2% | -0.465%
Cc1ccc(-c2nc(C(=O)NC3CCCCCC3)no2)cc1 | -6.78% | 5.45% | 4.07% | 103% | 104% | -0.1%
CCOC(=O)c1ccccc1NC1c2ccccc2C(=O)N1c1ccc(C)cn1 (stereo not given) | -11.3% | 6.58% | -2.23% | 72.9% | 79.6% | 2.52%
NC/C(=N\O)c1ccc(Cl)cc1Cl | -6.44% | -12.5% | 2.52% | 97.7% | 94.1% | 1.2%
O=C(NCc1ccc2c(c1)OCO2)c1nnc(Cc2ccc(F)cc2)o1 | -1.76% | 9.91% | 0.87% | 105% | 97.1% | 3.56%
O=C(O)c1ccc(CSc2nnc(COc3ccc(Cl)cc3Cl)o2)cc1 | 10.6% | 20.2% | 2.94% | 103% | 94.1% | 1.22%
O=C(CCS(=O)(=O)c1cccc2nonc12)N1CCN(c2ccc(F)cc2)CC1 | -6.7% | -0.575% | 0.64% | 96.3% | 96.2% | 1.71%
Cc1c(C(=O)O)nn(-c2ccccc2)c(=O)c1C#N | -15.2% | 5.62% | 0.49% | 98.4% | 102% | 1.46%
COc1ccc(-c2n[nH]c(C)c2-c2cnn(-c3ccccc3)c2)c(O)c1 | 5.3% | 0.745% | -2.75% | 85.2% | 92.2% | -0.205%
Brc1ccccc1-c1nnc(CSc2nnc3sc4ccccc4n23)o1 | 16.1% | 64.8% (active) | -3.18% | 96.1% | 91.7% | 2.15%
COc1cccc(NC(=O)c2ccc(S(=O)(=O)N3CCCCC3)cc2)c1 | 4.79% | 5.21% | -1.52% | 95.6% | 85.7% | 1.28%
COc1ccc(C)cc1NC(=O)CSc1nnc(-c2ccccn2)n1Cc1ccco1 | -2.92% | 7.74% | -2.4% | 95.7% | 88.2% | 1%
O=C(O)CC1C(=O)NCCN1C/C=C/c1ccccc1 (stereo not given) | -17.1% | -16.1% | -2.39% | 105% | 93.1% | 3.62%
CCCCn1c(Oc2ccc(C(=O)OC)cc2)nc2c1c(=O)n(C)c(=O)n2C | -10.3% | -3.88% | -2.52% | 84.1% | 84.1% | 0.085%
COCCNc1oc(-c2ccccc2Cl)nc1C#N | -7.99% | -2.94% | -0.81% | 111% | 89.3% | 1.51%
